# Measurements as given in the supplement of paper PMC8728848.
# About 410 targets per protein were measured; listed, in parts, are those with the strongest signals and a random draw of the rest.
# B1: SP16665A-bot-344-23-344 (Bacteroides ovatus) (protein)
# chain: SDNEFPDFDYQTVYFANQYGLRTIELGESEFVDNTLDNQHKMVIKAAWGGGYTNRNNVVINFKVDESLCDNLYFKDTDQPLVPMPASYYTLASDRIAIPKGQIMAGVEVQLTDDFFADEKSISENYVIPLLMTNVQGADSILQGKPVVENPVLTNAGDWSILPQNFVLYAVKYVNPWHGEYLRRGIDHATVAGTSKDIIRHEQFVENDEVVNISTKSMKDNLLTLKTKDESGKDISYTVRLSFAEDGSCTVHSGSQNVVVSGSGKFVSKGEKNSLGGKDRNAIYLDYTVNLTDNNIQLATKDTLVLRTRNVYGGKSLEVVRK
# Key:
# Assay in all cases: glycan array binding signal (z-score within array); higher = stronger binding
# Details in all cases: glycan notation: IUPAC condensed, linker removed
# [1] = biological target: Fuc(a1-2)Gal(b1-3)GalNAc(a1-3)[Fuc(a1-2)]Gal(b1-4)GlcNAc
# Summary of the method: (§1)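 Negative Z-scores can be read as non-binding. The Z-score is calculated within each array and then averaged across arrays of one protein sequence at different concentrations or buffers and across linkers. Arrays, 3228 in all, were curated from the Consortium for Functional Glycomics database and kept only where the protein sequence was available.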
# [2] = biological target: Fuc(a1-2)Gal(b1-3)GlcNAc(b1-2)Man(a1-3)[Fuc(a1-2)Gal(b1-3)GlcNAc(b1-2)Man(a1-6)]Man(b1-4)GlcNAc(b1-4)[Fuc(a1-6)]GlcNAc
# Summary of the method: as §1
# [3] = biological target: Fuc(a1-2)Gal(b1-3)GlcNAc(b1-3)Gal(b1-4)Glc
# Summary of the method: as §1
# [4] = biological target: Fuc(a1-2)Gal(b1-3)GlcNAc(b1-3)[Gal(b1-4)GlcNAc(b1-6)]Gal(b1-4)Glc
# Summary of the method: as §1
# [5] = biological target: Fuc(a1-2)Gal3S(b1-4)GlcNAc
# Summary of the method: as §1
# [6] = biological target: Fuc(a1-2)[Gal(a1-3)]Gal(b1-3)GlcNAc(b1-2)Man(a1-3)[Fuc(a1-2)[Gal(a1-3)]Gal(b1-3)GlcNAc(b1-2)Man(a1-6)]Man(b1-4)GlcNAc(b1-4)[Fuc(a1-6)]GlcNAc
# Summary of the method: as §1
# [7] = biological target: Fuc(a1-2)[Gal(a1-3)]Gal(b1-4)GlcNAc(b1-3)[Fuc(a1-2)[Gal(a1-3)]Gal(b1-4)GlcNAc(b1-6)]GalNAc
# Summary of the method: as §1
# [8] = biological target: Fuc(a1-2)[Gal(a1-3)]Gal(b1-4)[Fuc(a1-3)]GlcNAc(b1-3)GalNAc
# Summary of the method: as §1
# [9] = biological target: Fuc(a1-2)[GalNAc(a1-3)]Gal
# Summary of the method: as §1
# [10] = biological target: Fuc(a1-2)[GalNAc(b1-3)]Gal
# Summary of the method: as §1
# [11] = biological target: Fuc(a1-3)[Gal(b1-4)]GlcNAc(b1-2)Man
# Summary of the method: as §1
# [12] = biological target: Fuc(a1-3)[Gal(b1-4)]GlcNAc(b1-3)Gal(b1-4)[Fuc(a1-3)]GlcNAc
# Summary of the method: as §1
# [13] = biological target: Fuc(a1-3)[Gal(b1-4)]GlcNAc(b1-3)Gal(b1-4)[Fuc(a1-3)]GlcNAc(b1-3)Gal(b1-4)[Fuc(a1-3)]GlcNAc
# Summary of the method: as §1
# [14] = biological target: Fuc(a1-3)[Gal(b1-4)]GlcNAc(b1-3)GalNAc
# Summary of the method: as §1
# [15] = biological target: Fuc(a1-4)GlcNAc
# Summary of the method: as §1
# [16] = biological target: Gal(a1-3)Gal(b1-3)GlcNAc
# Summary of the method: as §1
# [17] = biological target: Gal(a1-3)Gal(b1-4)GlcNAc(b1-2)Man(a1-3)[Gal(a1-3)Gal(b1-4)GlcNAc(b1-2)Man(a1-6)]Man(b1-4)GlcNAc(b1-4)GlcNAc
# Summary of the method: as §1
# [18] = biological target: Gal(a1-3)[Gal(a1-4)]Gal(b1-4)GlcNAc
# Summary of the method: as §1
# [19] = biological target: Gal(b1-3)GalNAc(b1-4)[Neu5Ac(a2-3)]Gal(b1-4)Glc
# Summary of the method: as §1
# [20] = biological target: Gal(b1-3)GlcNAc(b1-2)Man
# Summary of the method: as §1
# [21] = biological target: Gal(b1-3)GlcNAc(b1-2)Man(a1-3)[GlcNAc(b1-4)][Gal(b1-3)GlcNAc(b1-2)Man(a1-6)]Man(b1-4)GlcNAc(b1-4)GlcNAc
# Summary of the method: as §1
# [22] = biological target: Gal(b1-3)GlcNAc(b1-3)Gal(b1-3)GlcNAc
# Summary of the method: as §1
# [23] = biological target: Gal(b1-4)Glc
# Summary of the method: as §1
# [24] = biological target: Gal(b1-4)GlcNAc(b1-2)Man
# Summary of the method: as §1
# [25] = biological target: Gal(b1-4)GlcNAc(b1-2)[Gal(b1-4)GlcNAc(b1-4)]Man(a1-3)[Gal(b1-4)GlcNAc(b1-2)Man(a1-6)]Man(b1-4)GlcNAc(b1-4)GlcNAc
# Summary of the method: as §1
# [26] = biological target: Gal(b1-4)GlcNAc(b1-3)Gal(b1-4)GlcNAc
# Summary of the method: as §1
# [27] = biological target: Gal(b1-4)GlcNAc(b1-3)Gal(b1-4)GlcNAc(b1-3)Gal(b1-4)GlcNAc(b1-2)Man(a1-3)[Gal(b1-4)GlcNAc(b1-3)Gal(b1-4)GlcNAc(b1-3)Gal(b1-4)GlcNAc(b1-2)Man(a1-6)]Man(b1-4)GlcNAc(b1-4)[Fuc(a1-6)]GlcNAc
# Summary of the method: as §1
# [28] = biological target: Gal(b1-4)GlcNAc(b1-3)Gal(b1-4)GlcNAc(b1-3)[Gal(b1-4)GlcNAc(b1-3)Gal(b1-4)GlcNAc(b1-6)]GalNAc
# Summary of the method: as §1
# [29] = biological target: Gal3S(b1-4)[Fuc(a1-3)]GlcNAc
# Summary of the method: as §1
# [30] = biological target: GalNAc(a1-3)GalNAc
# Summary of the method: as §1
# [31] = biological target: GalNAc(a1-3)GalNAc(b1-3)Gal(a1-4)Gal(b1-4)GlcNAc
# Summary of the method: as §1
# [32] = biological target: GalNAc(b1-4)GlcNAc
# Summary of the method: as §1
# [33] = biological target: GalNAc(b1-4)GlcNAc(b1-2)Man(a1-3)[GalNAc(b1-4)GlcNAc(b1-2)Man(a1-6)]Man(b1-4)GlcNAc(b1-4)GlcNAc
# Summary of the method: as §1
# [34] = biological target: GalNAc(b1-4)GlcNAc6S
# Summary of the method: as §1
# [35] = biological target: GlcNAc(b1-2)[GlcNAc(b1-4)]Man(a1-3)[GlcNAc(b1-4)][GlcNAc(b1-2)Man(a1-6)]Man(b1-4)GlcNAc(b1-4)GlcNAc
# Summary of the method: as §1
# [36] = biological target: GlcNAc(b1-3)Gal(b1-4)GlcNAc(b1-6)[GlcNAc(b1-3)Gal(b1-3)]GalNAc
# Summary of the method: as §1
# [37] = biological target: GlcNAc(b1-3)[GlcNAc(b1-6)]Gal(b1-4)GlcNAc
# Summary of the method: as §1
# [38] = biological target: Man(a1-2)Man(a1-6)[Man(a1-3)]Man(a1-6)[Man(a1-2)Man(a1-2)Man(a1-3)]Man(b1-4)GlcNAc(b1-4)GlcNAc
# Summary of the method: as §1
# [39] = biological target: Man(a1-3)[Man(a1-6)]Man
# Summary of the method: as §1
# [40] = biological target: Man(a1-3)[Man(a1-6)]Man(a1-6)[Man(a1-2)Man(a1-3)]Man(b1-4)GlcNAc(b1-4)GlcNAc
# Summary of the method: as §1
# [41] = biological target: Man(a1-3)[Man(a1-6)]Man(a1-6)[Man(a1-3)]Man(b1-4)GlcNAc(b1-4)GlcNAc
# Summary of the method: as §1
# [42] = biological target: Neu5Ac(a2-3)Gal(b1-3)GalNAc
# Summary of the method: as §1
# [43] = biological target: Neu5Ac(a2-3)Gal(b1-3)[Fuc(a1-4)]GlcNAc(b1-3)Gal(b1-4)[Fuc(a1-3)]GlcNAc
# Summary of the method: as §1
# [44] = biological target: Neu5Ac(a2-3)Gal(b1-4)GlcNAc6S
# Summary of the method: as §1
# [45] = biological target: Neu5Ac(a2-3)Gal(b1-4)[Fuc(a1-3)]GlcNAc(b1-3)Gal
# Summary of the method: as §1
# [46] = biological target: Neu5Ac(a2-3)Gal(b1-4)[Fuc(a1-3)]GlcNAc(b1-3)GalNAc
# Summary of the method: as §1
# [47] = biological target: Neu5Ac(a2-3)[GalNAc(b1-4)]Gal(b1-4)Glc
# Summary of the method: as §1
# [48] = biological target: Neu5Ac(a2-6)Gal(b1-4)GlcNAc(b1-2)[Neu5Ac(a2-6)Gal(b1-4)GlcNAc(b1-6)]Man(a1-6)[Neu5Ac(a2-6)Gal(b1-4)GlcNAc(b1-2)Man(a1-3)][GlcNAc(b1-4)]Man(b1-4)GlcNAc(b1-4)GlcNAc
# Summary of the method: as §1
# [49] = biological target: Neu5Ac(a2-6)Gal(b1-4)GlcNAc(b1-3)Gal(b1-4)GlcNAc(b1-3)Gal(b1-4)GlcNAc(b1-2)Man(a1-3)[Neu5Ac(a2-6)Gal(b1-4)GlcNAc(b1-3)Gal(b1-4)GlcNAc(b1-3)Gal(b1-4)GlcNAc(b1-2)Man(a1-6)]GalNAc
# Summary of the method: as §1
# [50] = biological target: Neu5Ac(a2-8)Neu5Ac(a2-3)[GalNAc(b1-4)]Gal(b1-4)Glc
# Summary of the method: as §1
binder,measurement,setting,value
B1,glycan array binding signal (z-score),[1],-0.235
same,glycan array binding signal (z-score),[2],0.285
same,glycan array binding signal (z-score),[3],-0.208
same,glycan array binding signal (z-score),[4],-0.461
same,glycan array binding signal (z-score),[5],0.29
same,glycan array binding signal (z-score),[6],-0.333
same,glycan array binding signal (z-score),[7],8.34
same,glycan array binding signal (z-score),[8],-0.571
same,glycan array binding signal (z-score),[9],-0.372
same,glycan array binding signal (z-score),[10],-0.266
same,glycan array binding signal (z-score),[11],0.187
same,glycan array binding signal (z-score),[12],-0.237
same,glycan array binding signal (z-score),[13],0
same,glycan array binding signal (z-score),[14],-0.329
same,glycan array binding signal (z-score),[15],19.1
same,glycan array binding signal (z-score),[16],0.959
same,glycan array binding signal (z-score),[17],0.709
same,glycan array binding signal (z-score),[18],1.28
same,glycan array binding signal (z-score),[19],-0.5
same,glycan array binding signal (z-score),[20],2.76
same,glycan array binding signal (z-score),[21],-0.153
same,glycan array binding signal (z-score),[22],0.024
same,glycan array binding signal (z-score),[23],-0.451
same,glycan array binding signal (z-score),[24],1.02
same,glycan array binding signal (z-score),[25],-0.051
same,glycan array binding signal (z-score),[26],-0.125
same,glycan array binding signal (z-score),[27],2.77
same,glycan array binding signal (z-score),[28],0.116
same,glycan array binding signal (z-score),[29],-0.285
same,glycan array binding signal (z-score),[30],1.35
same,glycan array binding signal (z-score),[31],-0.21
same,glycan array binding signal (z-score),[32],1.18
same,glycan array binding signal (z-score),[33],1.54
same,glycan array binding signal (z-score),[34],-0.085
same,glycan array binding signal (z-score),[35],1.11
same,glycan array binding signal (z-score),[36],-0.227
same,glycan array binding signal (z-score),[37],-0.304
same,glycan array binding signal (z-score),[38],-0.087
same,glycan array binding signal (z-score),[39],-0.441
same,glycan array binding signal (z-score),[40],0.003
same,glycan array binding signal (z-score),[41],-0.618
same,glycan array binding signal (z-score),[42],1.94
same,glycan array binding signal (z-score),[43],0.438
same,glycan array binding signal (z-score),[44],-0.405
same,glycan array binding signal (z-score),[45],-0.135
same,glycan array binding signal (z-score),[46],1.76
same,glycan array binding signal (z-score),[47],-0.539
same,glycan array binding signal (z-score),[48],-0.263
same,glycan array binding signal (z-score),[49],-0.157
same,glycan array binding signal (z-score),[50],-0.466
